Results reported in PubChem BioAssay (Tox21).
Where “and” joins values, the source holds several entries; their conditions need not be identical. Equal values may be shown once. Inconclusive results are not listed. Calls of active or inactive are those of the source. Calls come from the whole dose curve; as a rule, active = well fitted curve in the direction sought with a large enough effect in the repeat runs; inconclusive = weak or mixed curves; inactive = no such curve, though single readings can be large; an effect the other way counts as inactive or inconclusive.

Tests used:
[1] = Human pregnane X receptor (PXR) small molecule agonists, qHTS cell viability counter screen (AID 1346977); note: nearly all actives have a fitted effect of over 50% in size
Outline: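 PXR-Luc HepG2 cells in medium with 5% charcoal-stripped FBS were pre-incubated 5hr, then exposed to compounds for 24hr at 37C. Viability was read in the same wells by CellTiter-Fluor fluorescence, reagent added after 23hr with a 1hr incubation.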

[2] = Caspase-3/7 induction in HepG2 cells by small molecules, qHTS assay (AID 1346978); note: nearly all actives have a fitted effect of over 15% in size
Outline: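 Wild-type HepG2 cells (2,000/well) were settled 5 h at 37 C, 5% CO2, then exposed to compounds in DMSO for 17 h. Caspase-3/7 activity was read by luminescence 30 min after adding Caspase-Glo 3/7 reagent at room temperature.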

[3] = Caspase-3/7 induction in CHO-K1 cells by small molecules, qHTS cell viability counter screen (AID 1346979); note: nearly all actives have a fitted effect of over 35% in size
Outline: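 Wild-type CHO-K1 cells were seeded at 1,500 per well, rested 5hr at 37 C, then exposed to compounds in DMSO. After 16hr, CellTiter-Fluor reagent was added and fluorescence read 1hr later as the viability measure.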

[4] = Caspase-3/7 induction in HepG2 cells by small molecules, qHTS cell viability counter screen (AID 1346981); note: series mostly up to about 92 µM; nearly all actives have a fitted effect of over 30% in size
Outline: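 Wild-type HepG2 cells (2,000/well) were allowed to settle for 5 hr at 37 C, 5% CO2, then dosed with compounds in DMSO by pin transfer. After 16 hr at 37 C, CellTiter-Fluor was added and fluorescence read 1 hr later.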

[5] = target: Nuclear receptor subfamily 1 group I member 2 (Homo sapiens) (UniProt O75469); experiment: Human pregnane X receptor (PXR) small molecule agonists, qHTS assay (AID 1346982); note: nearly all actives have a fitted effect of over 35% in size; note: potency is the fitted concentration of half-maximal effect
Nuclear receptor subfamily 1 group I member 2 (Homo sapiens), sequence (O75469 whole entry, looked up): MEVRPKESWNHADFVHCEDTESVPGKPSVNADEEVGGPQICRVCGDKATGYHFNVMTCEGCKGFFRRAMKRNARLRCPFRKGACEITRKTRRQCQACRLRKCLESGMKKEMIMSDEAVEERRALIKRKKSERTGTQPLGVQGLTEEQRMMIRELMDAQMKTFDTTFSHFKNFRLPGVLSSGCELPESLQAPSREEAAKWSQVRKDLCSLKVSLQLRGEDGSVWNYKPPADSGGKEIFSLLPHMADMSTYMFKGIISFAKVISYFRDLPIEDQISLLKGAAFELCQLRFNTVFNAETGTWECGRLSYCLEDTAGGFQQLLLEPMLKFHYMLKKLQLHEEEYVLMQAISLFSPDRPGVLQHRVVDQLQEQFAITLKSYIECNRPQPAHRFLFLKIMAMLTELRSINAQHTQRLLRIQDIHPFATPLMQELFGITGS
Outline: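 PXR-Luc HepG2 cells (CYP3A4 promoter-driven luciferase) were seeded in medium with 5% charcoal-stripped FBS, left 5 hr at 37 C, then exposed to compounds in DMSO for 24 hr. Luminescence was read after ONE-Glo addition.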

[6] = target: Cytochrome P450 2C19 (Homo sapiens) (UniProt P33261); experiment: Cytochrome P450 Family 2 Subfamily C Member 19 (CYP2C19) small molecule antagonists: luciferase reporter qHTS assay (AID 1671197); note: nearly all actives have a fitted effect of over 65% in size; note: potency is the fitted concentration of half-maximal effect; for activity change, negative = inhibition: series mostly up to about 120 µM
Cytochrome P450 2C19 (Homo sapiens), sequence (P33261 whole entry, looked up): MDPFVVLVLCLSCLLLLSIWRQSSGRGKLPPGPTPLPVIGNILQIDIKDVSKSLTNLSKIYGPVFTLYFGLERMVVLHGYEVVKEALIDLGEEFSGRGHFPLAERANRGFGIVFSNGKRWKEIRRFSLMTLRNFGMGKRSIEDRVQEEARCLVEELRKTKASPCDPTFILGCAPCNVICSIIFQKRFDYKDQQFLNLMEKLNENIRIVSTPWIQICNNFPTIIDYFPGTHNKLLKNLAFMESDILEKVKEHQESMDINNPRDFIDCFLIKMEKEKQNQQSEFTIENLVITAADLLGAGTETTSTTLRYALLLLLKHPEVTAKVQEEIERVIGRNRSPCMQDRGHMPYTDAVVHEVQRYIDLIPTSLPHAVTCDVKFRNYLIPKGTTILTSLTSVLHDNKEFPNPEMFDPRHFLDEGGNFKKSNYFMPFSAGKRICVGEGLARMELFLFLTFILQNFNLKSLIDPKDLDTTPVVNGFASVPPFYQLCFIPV
Outline: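 CYP2C19 P450-Glo, 1536-well qHTS. Cpd + enzyme/proluciferin substrate 10 min RT; + NADPH regen, 37C 1 h; stop with luciferin detection reagent, 20 min RT, luminescence (RLU). Pos ctrl ketoconazole.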

[7] = target: Cytochrome P450 1A2 (Homo sapiens) (UniProt P05177); experiment: Cytochrome P450 Family 1 Subfamily A Member 2 (CYP1A2) small molecule antagonists: luciferase reporter qHTS assay (AID 1671199); note: nearly all actives have a fitted effect of over 50% in size; note: potency is the fitted concentration of half-maximal effect; for activity change, negative = inhibition: series mostly up to about 120 µM
Cytochrome P450 1A2 (Homo sapiens), sequence (P05177 whole entry, looked up): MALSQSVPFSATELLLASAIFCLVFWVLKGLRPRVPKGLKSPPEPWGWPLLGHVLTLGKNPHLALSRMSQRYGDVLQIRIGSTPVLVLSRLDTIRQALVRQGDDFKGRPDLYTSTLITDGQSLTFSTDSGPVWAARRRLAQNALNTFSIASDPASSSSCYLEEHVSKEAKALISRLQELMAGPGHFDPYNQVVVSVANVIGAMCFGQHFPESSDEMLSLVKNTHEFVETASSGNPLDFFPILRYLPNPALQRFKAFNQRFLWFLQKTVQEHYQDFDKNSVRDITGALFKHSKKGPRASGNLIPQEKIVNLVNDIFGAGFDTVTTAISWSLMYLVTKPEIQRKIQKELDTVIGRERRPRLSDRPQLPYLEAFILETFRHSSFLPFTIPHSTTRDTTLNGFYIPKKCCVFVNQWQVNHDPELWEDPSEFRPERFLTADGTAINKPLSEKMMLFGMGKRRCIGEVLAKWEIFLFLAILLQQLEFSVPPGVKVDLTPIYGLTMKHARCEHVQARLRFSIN
Outline: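 Human CYP1A2 activity measured with a P450-Glo proluciferin substrate; compounds in DMSO preincubated 10 min at room temperature with enzyme-substrate mix, then NADPH regeneration system added for 1 h. Luciferin detection reagent, 20 min, luminescence read.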

[8] = target: Voltage-gated inwardly rectifying potassium channel KCNH2 (Homo sapiens) (UniProt Q12809); experiment: Human Ether-a-go-go-Related Gene (hERG) channel small molecule antagonists: fluorescence cell-based qHTS assay (AID 1671200);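 note: hERG-expressing U2OS cells given a thallium stimulus after FluxOR II dye loading; series mostly up to about 77 µM; nearly all actives have a fitted effect of over 50% in size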
Voltage-gated inwardly rectifying potassium channel KCNH2 (Homo sapiens), sequence (Q12809 whole entry, looked up): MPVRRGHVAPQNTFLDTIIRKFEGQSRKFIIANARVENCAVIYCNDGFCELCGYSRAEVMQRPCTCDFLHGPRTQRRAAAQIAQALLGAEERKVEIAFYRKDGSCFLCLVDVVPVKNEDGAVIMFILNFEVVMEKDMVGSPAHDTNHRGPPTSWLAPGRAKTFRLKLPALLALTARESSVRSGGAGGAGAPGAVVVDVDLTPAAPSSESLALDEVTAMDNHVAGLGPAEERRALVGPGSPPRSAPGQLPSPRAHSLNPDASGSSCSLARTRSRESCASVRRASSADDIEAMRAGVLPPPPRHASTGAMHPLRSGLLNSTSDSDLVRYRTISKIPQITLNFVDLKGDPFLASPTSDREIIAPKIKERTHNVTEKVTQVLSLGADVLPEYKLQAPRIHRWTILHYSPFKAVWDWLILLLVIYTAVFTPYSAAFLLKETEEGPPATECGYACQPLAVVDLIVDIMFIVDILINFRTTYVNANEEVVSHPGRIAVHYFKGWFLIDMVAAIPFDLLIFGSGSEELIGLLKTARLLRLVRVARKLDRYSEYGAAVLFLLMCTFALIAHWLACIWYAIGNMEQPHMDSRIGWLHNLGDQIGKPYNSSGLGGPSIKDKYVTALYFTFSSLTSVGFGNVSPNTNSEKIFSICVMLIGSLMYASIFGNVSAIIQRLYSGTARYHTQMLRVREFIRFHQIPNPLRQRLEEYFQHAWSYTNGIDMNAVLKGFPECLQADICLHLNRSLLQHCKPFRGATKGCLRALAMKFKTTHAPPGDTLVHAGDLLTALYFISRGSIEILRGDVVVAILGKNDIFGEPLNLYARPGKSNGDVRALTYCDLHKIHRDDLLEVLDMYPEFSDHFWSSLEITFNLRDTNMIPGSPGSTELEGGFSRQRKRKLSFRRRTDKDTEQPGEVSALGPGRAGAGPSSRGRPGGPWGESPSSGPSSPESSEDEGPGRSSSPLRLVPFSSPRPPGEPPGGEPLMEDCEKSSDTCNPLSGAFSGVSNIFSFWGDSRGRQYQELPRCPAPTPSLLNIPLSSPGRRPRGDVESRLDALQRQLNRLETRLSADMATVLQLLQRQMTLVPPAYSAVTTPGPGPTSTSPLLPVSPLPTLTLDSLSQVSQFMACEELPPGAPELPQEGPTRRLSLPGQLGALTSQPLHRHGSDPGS
Outline: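 U2OS cells expressing the channel were plated at 1000 cells/well, incubated overnight at 37 C, then loaded with FluxOR II thallium-sensitive dye for 1 h at room temperature in the dark, with a further 10 min at room temperature before stimulation.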

[9] = target: Cytochrome P450 3A4 (Homo sapiens) (UniProt P08684); experiment: Cytochrome P450 Family 3 Subfamily A Member 4 (CYP3A4) small molecule antagonists: luciferase reporter qHTS assay (AID 1671201); note: nearly all actives have a fitted effect of over 50% in size; note: potency is the fitted concentration of half-maximal effect; for activity change, negative = inhibition: series mostly up to about 120 µM
Cytochrome P450 3A4 (Homo sapiens), sequence (P08684 whole entry, looked up): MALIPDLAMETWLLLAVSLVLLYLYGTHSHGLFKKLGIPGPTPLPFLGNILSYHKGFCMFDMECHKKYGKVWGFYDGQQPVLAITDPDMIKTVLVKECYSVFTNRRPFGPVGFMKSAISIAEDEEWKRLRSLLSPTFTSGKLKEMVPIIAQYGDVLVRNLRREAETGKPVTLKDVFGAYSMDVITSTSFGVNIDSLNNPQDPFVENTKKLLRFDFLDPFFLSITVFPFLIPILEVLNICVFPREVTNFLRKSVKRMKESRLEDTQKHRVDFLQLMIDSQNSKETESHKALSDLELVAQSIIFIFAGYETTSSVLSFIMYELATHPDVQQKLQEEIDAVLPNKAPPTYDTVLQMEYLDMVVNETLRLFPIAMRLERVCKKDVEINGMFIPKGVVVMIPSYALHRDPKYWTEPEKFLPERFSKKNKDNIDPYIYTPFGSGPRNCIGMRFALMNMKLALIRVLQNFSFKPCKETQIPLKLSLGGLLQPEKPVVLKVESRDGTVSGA
Outline: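 P450-Glo CYP3A4 system with proluciferin substrate; compounds preincubated 10 min RT with enzyme-substrate mix, then NADPH regeneration added for 1 h RT. Detection reagent 20 min, luminescence read as relative luminescence units.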

[10] = target: Nuclear receptor subfamily 1 group I member 2 (Rattus norvegicus) (UniProt Q9R1A7); experiment: Rat pregnane X receptor (rPXR) activation by small molecules, qHTS assay (AID 1346983); conditions: rPXR luciferase reporter cells, One-Glo luminescence, 24 h; stronger effect = higher value; note: nearly all actives have a fitted effect of over 20% in size
Nuclear receptor subfamily 1 group I member 2 (Rattus norvegicus), sequence (Q9R1A7 whole entry, looked up): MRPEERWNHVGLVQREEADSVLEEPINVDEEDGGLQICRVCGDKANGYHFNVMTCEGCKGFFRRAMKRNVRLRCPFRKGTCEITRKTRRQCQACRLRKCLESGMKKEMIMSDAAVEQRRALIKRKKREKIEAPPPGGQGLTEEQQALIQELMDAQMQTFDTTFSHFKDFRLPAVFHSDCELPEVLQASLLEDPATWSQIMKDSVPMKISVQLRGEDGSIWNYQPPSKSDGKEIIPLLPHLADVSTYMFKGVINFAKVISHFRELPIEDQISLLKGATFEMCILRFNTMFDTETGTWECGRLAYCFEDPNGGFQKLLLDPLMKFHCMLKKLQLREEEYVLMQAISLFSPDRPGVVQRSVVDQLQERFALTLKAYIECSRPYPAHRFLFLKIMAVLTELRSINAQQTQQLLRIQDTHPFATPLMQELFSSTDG
Outline: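 Cell-based rPXR luciferase reporter assay, 2,000 cells per well, rested 5hr at 37 C before compound addition in DMSO, then 24 hr at 37 C. One-Glo reagent was added and luminescence read after 30 min at room temperature.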

[11] = target: Nuclear receptor subfamily 1 group I member 2 (Homo sapiens) (UniProt O75469); experiment: CYP3A4 induction through human pregnane X receptor (PXR) by small molecules, qHTS assay (AID 1346984); note: nearly all actives have a fitted effect of over 40% in size; note: potency is the fitted concentration of half-maximal effect
Outline: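 DPX-2 cells (HepG2 co-transfected with PXR and CYP3A4 promoter-luciferase) treated with compounds 24 h at 37C; luciferin-IPA CYP3A4 substrate 3uM final added for 3 h, then One-Glo; luminescence read. qHTS format.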

[12] = target: Nuclear receptor subfamily 1 group I member 2 (Homo sapiens) (UniProt O75469); experiment: Human pregnane X receptor (PXR) activation by small molecules, qHTS assay (AID 1346985); note: nearly all actives have a fitted effect of over 40% in size; note: potency is the fitted concentration of half-maximal effect
Outline: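 DPX-2 cells (HepG2 co-transfected with a PXR response element and a CYP3A4-promoter luciferase construct) were seeded at 2,000 per well, rested 5 hr at 37C, then exposed to DMSO-dissolved compounds for 24 hr. Activation was read as luciferase luminescence.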

[13] = target: Cytochrome P450 2D6 (Homo sapiens) (UniProt P10635); experiment: Cytochrome P450 Family 2 Subfamily D Member 6 (CYP2D6) small molecule antagonists: luciferase reporter qHTS assay (AID 1671196); note: nearly all actives have a fitted effect of over 50% in size; note: potency is the fitted concentration of half-maximal effect; for activity change, negative = inhibition: series mostly up to about 120 µM
Cytochrome P450 2D6 (Homo sapiens), sequence (P10635 whole entry, looked up): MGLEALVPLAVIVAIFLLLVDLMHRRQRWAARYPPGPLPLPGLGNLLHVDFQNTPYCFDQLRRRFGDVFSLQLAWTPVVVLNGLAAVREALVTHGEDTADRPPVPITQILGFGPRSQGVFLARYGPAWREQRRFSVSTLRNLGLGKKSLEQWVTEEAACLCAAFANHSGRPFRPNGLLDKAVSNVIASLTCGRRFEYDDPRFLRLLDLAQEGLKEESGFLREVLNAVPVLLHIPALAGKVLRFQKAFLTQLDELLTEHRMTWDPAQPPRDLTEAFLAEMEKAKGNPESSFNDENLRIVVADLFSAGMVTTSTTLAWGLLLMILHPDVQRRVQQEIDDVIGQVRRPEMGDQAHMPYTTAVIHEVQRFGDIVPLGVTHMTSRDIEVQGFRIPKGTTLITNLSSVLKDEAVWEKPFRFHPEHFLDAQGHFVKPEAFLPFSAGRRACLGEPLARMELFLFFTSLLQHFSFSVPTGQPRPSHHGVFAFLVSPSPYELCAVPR
Outline: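 CYP2D6 enzyme–substrate mix was held with compound for 10 min at room temperature, then NADPH regeneration solution was added and the reaction ran 1 h at room temperature. Luciferin product was detected by luminescence after 20 min with detection reagent.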

[14] = target: Cytochrome P450 2C9 (Homo sapiens) (UniProt P11712); experiment: Cytochrome P450 Family 2 Subfamily C Member 9 (CYP2C9) small molecule antagonists: luciferase reporter qHTS assay (AID 1671198)
Cytochrome P450 2C9 (Homo sapiens), sequence (P11712 whole entry, looked up): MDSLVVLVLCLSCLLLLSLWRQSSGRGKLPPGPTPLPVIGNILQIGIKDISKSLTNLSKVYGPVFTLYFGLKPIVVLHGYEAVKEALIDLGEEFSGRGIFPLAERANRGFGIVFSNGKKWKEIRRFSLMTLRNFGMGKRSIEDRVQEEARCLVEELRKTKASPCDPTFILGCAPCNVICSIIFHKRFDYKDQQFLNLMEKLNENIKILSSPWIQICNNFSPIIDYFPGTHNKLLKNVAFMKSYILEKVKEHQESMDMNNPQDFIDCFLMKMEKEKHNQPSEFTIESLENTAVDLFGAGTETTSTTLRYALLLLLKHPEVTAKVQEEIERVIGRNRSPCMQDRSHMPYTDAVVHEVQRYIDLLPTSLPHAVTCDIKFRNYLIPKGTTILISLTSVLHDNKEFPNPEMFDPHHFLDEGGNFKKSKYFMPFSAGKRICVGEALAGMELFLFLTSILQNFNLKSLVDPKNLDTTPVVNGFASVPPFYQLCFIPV
Outline: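 CYP2C9 activity was measured with a P450-Glo proluciferin substrate. Enzyme–substrate mix was held with compound for 10 min at room temperature, then NADPH regeneration solution was added for 1 h at 37C. Luciferin product was read as luminescence.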

[15] = Caspase-3/7 induction in CHO-K1 cells by small molecules, qHTS assay (AID 1346980); note: nearly all actives have a fitted effect of over 15% in size
Outline: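 Wild-type cells were seeded at 1,500 per well and settled 5 hr at 37 C, 5% CO2, then exposed to DMSO-dissolved compounds for 17 hr. Caspase-Glo 3/7 reagent was added, and luminescence was read after 30min at room temperature.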
% is set by controls: 0 for no effect and ±100 for the full control effect.

COc1ccc2c(c1)c(CC(=O)OCC(=O)O)c(C)n2C(=O)c1ccc(Cl)cc1
inactive: Potency [1] | Potency [2] | Potency [3] | Potency [4] | Potency [5] | Potency [6] | Potency [7] | Potency [8] | Potency [9]

CC(C)c1cc2c(cc1S(=O)(=O)O)[C@@]1(C)CCC[C@@](C)(C(=O)O)[C@@H]1CC2
inactive: Potency [1] | Potency [2] | Potency [3] | Potency [4] | Potency [5] | max activation [10] 2.4% | Potency [11] | Potency [12] | Potency [13] | Potency [6] | Potency [14] | Potency [8] | Potency [9]

CCCc1cc(C(N)=S)ccn1
inactive: Potency [1] | Potency [2] | Potency [3] | outcome [15] | Potency [5] | max activation [10] 0.144% | Potency [11] | Potency [12] | Potency [13] | Potency [14] | Potency [7] | Potency [8] | Potency [9]

CN1C(=O)N(C)C(O)C1O (stereo unspecified)
inactive: Potency [1] | Potency [2] | Potency [3] | Potency [4] | Potency [5] | Potency [13] | Potency [6] | Potency [14] | Potency [8] | Potency [9]

CCN(Cc1ccncc1)C(=O)C(CO)c1ccccc1 (stereo unspecified)
inactive: Potency [1] | Potency [2] | Potency [3] | outcome [15] | Potency [4] | Potency [8]

O=c1n(CCO)c(=O)n(CCO)c(=O)n1CCO
inactive: Potency [1] | Potency [2] | Potency [3] | outcome [15] | Potency [5] | Potency [13] | Potency [6] | Potency [14] | Potency [7] | Potency [8] | Potency [9]

OCCOc1ccc(OCCO)cc1
inactive: Potency [1] | Potency [2] | Potency [3] | outcome [15] | Potency [5] | Potency [6] | Potency [14] | Potency [8] | Potency [9]

CN1CC(=O)NC1=N
inactive: Potency [1] | Potency [2] | Potency [3] | outcome [15] | Potency [5] | max activation [10] -5.88% | Potency [11] | Potency [12] | Potency [13] | Potency [6] | Potency [14] | Potency [7] | Potency [8] | Potency [9]

Cn1cc(S(C)=O)c(=O)c2ccc(F)cc21 (stereo unspecified)
inactive: Potency [1] | Potency [2] | Potency [3] | outcome [15] | Potency [5] | Potency [13] | Potency [6] | Potency [14] | Potency [7] | Potency [8] | Potency [9]

CCOC(=O)CC(C)=O
inactive: Potency [1] | Potency [2] | Potency [3] | outcome [15] | Potency [4] | Potency [8]

CCN1CCC[C@H]1CNC(=O)c1c(O)c(Cl)cc(Cl)c1OC
inactive: Potency [1] | Potency [2] | Potency [3] | outcome [15] | max activation [10] -0.579% | Potency [11] | Potency [6] | Potency [14] | Potency [8] | Potency [9]

CCn1nc(C(=O)O)c(=O)c2cc3c(cc21)OCO3
inactive: Potency [1] | Potency [2] | Potency [3] | outcome [15] | Potency [4] | Potency [8]

Nc1c[n+](N2CCOCC2)no1
inactive: Potency [1] | Potency [2] | Potency [3] | outcome [15] | Potency [5] | Potency [13] | Potency [6] | Potency [7] | Potency [8] | Potency [9]

OC1CCCCC1c1ccccc1 (stereo unspecified)
active: Potency [6] 79.6 µM
inactive: Potency [1] | Potency [2] | Potency [3] | Potency [4] | Potency [5] | Potency [13] | Potency [7] | Potency [8] | Potency [9]

O=C(CCCN1CCC(O)(c2cccc(C(F)(F)F)c2)CC1)c1ccc(F)cc1
inactive: Potency [1] | Potency [2] | Potency [3] | Potency [4] | Potency [5] | max activation [10] 1.11% | Potency [6] | Potency [14] | Potency [7] | Potency [9]
active: Potency [11] 4.47 µM | Potency [12] 12.6 µM

NCCc1cnc[nH]1
inactive: Potency [1] | Potency [2] | Potency [3] | outcome [15] | Potency [8]

O=C(c1ccccc1)C1CCCCC1
inactive: Potency [1] | Potency [2] | Potency [3] | outcome [15] | Potency [5] | Potency [13] | Potency [8] | Potency [9]
active: Potency [6] 71 µM | Potency [7] 44.8 µM

CCCCCCCCCCCC
inactive: Potency [1] | Potency [2] | Potency [3] | Potency [4] | Potency [5] | Potency [6] | Potency [14] | Potency [7] | Potency [8] | Potency [9]

O=C1CCCCCCCCCCCN1
inactive: Potency [1] | Potency [2] | Potency [3] | outcome [15] | Potency [13] | Potency [8]
active: Potency [5] 48.5 µM and 27.3 µM | Potency [7] 70.9 µM | Potency [9] 3.55 µM and 7.96 µM

N=c1nc(N2CCCCC2)cc(N)n1O
inactive: Potency [1] | Potency [2] | Potency [3] | Potency [4] | Potency [5] | Potency [6] | Potency [14] | Potency [7] | Potency [8] | Potency [9]
active: Potency [13] 21.9 µM

N=C(N)c1ccc(OCCCOc2ccc(C(=N)N)cc2)cc1
inactive: Potency [1] | Potency [2] | Potency [3] | Potency [4] | Potency [5] | Potency [13] | Potency [6] | Potency [7] | Potency [8] | Potency [9]

CS(=O)(=O)O
active: Potency [7] 31.9 µM
inactive: Potency [1] | Potency [2] | Potency [3] | Potency [5] | Potency [6] | Potency [14] | Potency [8] | Potency [9]

Cc1cccn2c(=O)c(-c3nnn[nH]3)cnc12
inactive: activity change, negative = cytotoxicity [1] -2.85% [at 19 µM] | caspase activation [2] -1.09% [at 19 µM] | Potency [3] | activity change, negative = cytotoxicity [4] -1.23% [at 19 µM] | activation [5] -6.8% [at 19 µM] | max activation [10] -7.7% | Potency [11] | Potency [12] | Potency [6] | activity change, negative = inhibition [14] -1.3% [at 23.6 µM] | activity change, negative = inhibition [8] 0.271% [at 15.8 µM] | activity change, negative = inhibition [9] 2.55% [at 23.6 µM]
